This excerpt belongs to a sample that is enriched for hits.
GIRK2 act = activators of NPY4-receptor-primed GIRK2 channels, summary, cell-based, HEK293, thallium flux; G protein-activated inward rectifier potassium channel 2 (Homo sapiens), P48051; HEK293 GIRK2/NPY4 cells, thallium flux fluorescence; activation (% efficacy), % for hits at 37.5 µM; 34,000 tested, under 10 active;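 active = primary screen hit, no activity in plain HEK293 cells, and in GIRK2-only cells above 5% efficacy rising with concentration; inactive = the rest, including fluorescent compounds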;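 also: efficacy is normalized control-subtracted fluorescence 15 s after thallium addition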
Target sequence (P48051 whole entry, looked up): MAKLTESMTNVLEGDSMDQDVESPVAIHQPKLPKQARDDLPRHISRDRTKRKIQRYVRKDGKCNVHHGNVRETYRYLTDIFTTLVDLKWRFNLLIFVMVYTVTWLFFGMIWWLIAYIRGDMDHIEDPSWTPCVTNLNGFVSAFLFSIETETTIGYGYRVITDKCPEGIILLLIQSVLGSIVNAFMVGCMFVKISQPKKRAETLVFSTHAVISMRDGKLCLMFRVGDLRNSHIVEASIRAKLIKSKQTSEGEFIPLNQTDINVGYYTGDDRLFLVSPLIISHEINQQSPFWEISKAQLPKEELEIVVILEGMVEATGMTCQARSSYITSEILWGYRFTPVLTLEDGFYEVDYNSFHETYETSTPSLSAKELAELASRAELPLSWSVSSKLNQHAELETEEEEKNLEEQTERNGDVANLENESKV
AMPAR-TARP mod = modulators of GluA2-stargazin AMPA receptor complexes, primary screen, cell-based, membrane potential dye | HEK293 GluA2+stargazin, membrane potential dye (FDSS), glutamate EC50; hits were called plate by plate, in both directions | 40,000 tested, 3.5% active | calls only at 30 µM | AID 1259245, 2017;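 active = any of four per-well response measures lying three or more SD from its plate-wide compound average, in either direction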
The depositor's hits bear a star; i = inactive; . = no result shown; + = active, no number.

SMILES | GIRK2 act | AMPAR-TARP mod
O=C(NC(C(=O)NC1=NCCS1)C12CC3CC(CC(C3)C1)C2)c1ccc(Cl)cc1 (stereo not given) | i | i
Cc1ccsc1C(O)CNC(=O)C(c1ccccc1)c1ccccc1 (stereo not given) | i | +
CC(C)N(C)S(=O)(=O)c1ccc(C(=O)Nc2nc(-c3ccncc3)cs2)cc1 | i | +
CS(=O)(=O)N1CCC(C(=O)NCCn2nc(-n3cccn3)ccc2=O)CC1 | i | .
CSc1ccccc1C(=O)NCc1n[nH]c(=O)c2ccccc12 | i | i
NC(=O)c1nc(-c2cc(Br)ccc2O)nc2c1[nH]c(=O)n2-c1ccc2c(c1)OCO2 | i | i
CCOc1ccc(NC(=O)CSc2nnc(-c3ccc(OC)c(OC)c3)n2N)cc1 | i | i
CC(C(=O)Nc1nc2ccccc2s1)N1C(=O)c2ccccc2S1(=O)=O (stereo not given) | . | +
O=C(CCCn1nc(-c2ccc(Cl)cc2)ccc1=O)Nc1ccc2c(c1)OCCO2 | i | +
O=C1CC(c2nc3ccccc3n2Cc2c(F)cccc2Cl)CN1Cc1ccccc1 (stereo not given) | . | +
O=C(Nc1ccc(N2CCCCS2(=O)=O)cc1)c1ccccc1[N+](=O)[O-] | . | i
O=C(Cn1c2c(c3ccccc31)CCC2)NCC1CCS(=O)(=O)C1 (stereo not given) | i | +
COC(=O)c1ccc(NC(=O)c2cc(=O)c(OC)co2)cc1 | i | i
CSc1ccccc1CN1CCC(CNC(=O)C(=O)Nc2ccccc2Cl)CC1 | i | +
CS(=O)(=O)c1ccc(C(=O)Nc2nnc(-c3cccnc3)o2)cc1 | i | +
COC(=O)c1ccc2c(=O)n(CCN3CCCCC3)c(=S)[nH]c2c1 | i | i
Cc1ccc(-c2ccc(SCC(=O)NC3CCCCC3)nn2)c(C)c1 | i | +
O=C(Cn1cnc(-c2ccccc2)cc1=O)Nc1ccc(C(F)(F)F)cc1 | i | i
COc1ccc(C(F)(F)F)cc1NC(=O)c1cnn2c(C(F)F)cc(-c3ccccc3)nc12 | . | i
O=C(NCc1cccs1)C(=O)NCC1CCN(Cc2cccs2)CC1 | i | i
Cc1ccc(C2=CC(c3ccc(Cl)cc3)n3nc(N4C(=O)CCC4=O)nc3N2)cc1 (stereo not given) | . | +
O=C(c1ccc(Br)o1)N(C(=O)N1CCCCC1)c1cccc(Cl)c1 | i | i
Cc1cc(S(=O)(=O)N(Cc2ccsc2)C2CC2)c(Cl)cc1Cl | i | .
COc1ccc(C2(CNS(C)(=O)=O)CCCC2)cc1 | i | i
O=C(Cc1csc(Nc2cccc(Cl)c2)n1)N1CCCC1 | i | i
SMILES | GIRK2 act | AMPAR-TARP mod
COc1ccc(S(=O)(=O)N2CCC(C(=O)Nc3nc4c(C)cccc4s3)CC2)cc1 | i | i
O=C(CCc1csc(NC(=O)c2ccc[nH]c2=O)n1)Nc1nccs1 | i | i
Cc1cccc(-c2nc3c(c(SCC(=O)N(C)C)n2)CCCC3)c1 | i | i
NC(=O)c1ccsc1NC(=O)C1CCN(S(=O)(=O)c2ccc(Cl)cc2)CC1 | i | +
CCOC(=O)c1sc2cccc(F)c2c1S(=O)(=O)Nc1ccc(OC)c(Cl)c1 | . | i
O=C(CN1C(=O)c2ccccc2S1(=O)=O)Nc1nc2ccc([N+](=O)[O-])cc2s1 | i | i
Cc1cnc2c(c1SCC(=O)N1CCN(c3ccccc3)CC1)c(=O)n(C)c(=O)n2C | i | +
COc1ccc(OC)c(-c2ccc(=O)n(CCNC(=O)Nc3cc(C)cc(C)c3)n2)c1 | i | +
CCOc1ccccc1N1CCN(C(=O)c2sc(-n3cccc3)nc2C)CC1 | i | i
COc1ccccc1CNC(=O)CCc1csc(NC(=O)c2ccc(F)cc2)n1 | i | i
Cc1cc(C)c(NC(=O)C2(c3cccs3)CCOCC2)c(C)c1 | i | i
Cc1ccc(S(=O)(=O)NCc2ccccc2)c(C)c1N(C)S(=O)(=O)c1ccccc1 | . | i
COC(=O)c1ccc(C(c2c(O)cc(C)[nH]c2=O)c2c(O)cc(C)[nH]c2=O)cc1 | i | i
O=C(Nc1cc(-c2ccccc2)nn1CCO)c1ccsc1 | i | i
O=C(CCCS(=O)(=O)c1ccc(Cl)cc1)Nc1cccc([N+](=O)[O-])c1 | . | i
Cn1c(=O)c2cc(C(=O)NCCCN3CCCC3=O)sc2n(C)c1=O | i | +
Cn1cccc(C(=O)Nc2ccc(CC(=O)NCc3cccs3)cc2)c1=O | i | i
O=C(NCc1cccc2ccccc12)NCC1CCN(C(=O)COc2ccccc2)CC1 | i | +

Screening results from PubChem BioAssay.
